Assay outcomes (PubChem)
A selection: hits, their analogues and other compounds. The true share with any hit is near 6.2%.
ATXN2 expr inh: Primary qHTS for Inhibitors of ATXN expression. 360,000 compounds, 0.72% hits. Potency, µM (top dose mostly 57 µM), hits mostly inhibitors. HEK-293 ATXN2-luciferase reporter, luminescence, 24 h; also: nearly all actives have a fitted effect of over 55% in size
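ATXN2-luciferase reporter cells (luciferase flanked by upstream and downstream ATXN2 gene portions) were treated 24 h at 37 °C with compounds at up to 57 uM. SteadyGlo luminescence gave expression; GF-AFC fluorescence gave viability.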
KB-V1 cytotox: qHTS assay for MDR1-selective chemotherapeutics: Primary screen using the drug-selected MDR subline cells KB-V1. 400,000 compounds, 3.4% hits. KB-V1 MDR cells viability, CellTiter-Glo, 72 h. Potency, µM (top dose mostly 46.1 µM), most hits filed as cytotoxic; also: nearly all actives have a fitted effect of over 60% in size
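KB-V1 cells (P-gp-expressing MDR subline of KB-3-1) in phenol-red-free DMEM with 10% FBS were exposed to library compounds over a concentration series for 72 h at 37 degrees C. Viability read by CellTiter-Glo luminescence; concentration-effect curves fitted after normalization.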
HT1080 IDH1KD tx: qHTS for induction of synthetic lethality in tumor cells producing 2HG: qHTS for the HT-1080-IDH1KD cell line | 360,000 compounds, 2% hits | HT-1080 IDH1 knockdown viability, ATP luminescence, 48 h | Potency, µM (series often up to 46.1 µM), actives largely listed as cytotoxic
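HT-1080-IDH1KD cells (IDH1 knocked down), 750/well in RPMI with 5% FBS, treated with compound 48 h at 37 degrees C. Viability by CellTiter-Glo luminescence, normalised to DMSO and no-cell wells; concentration-response curves classed.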
KB-3-1 tox: qHTS assay for MDR1-selective chemotherapeutics: Primary screen using the parental adenocarcinoma cell KB-3-1 | AID 1347075, 2019 | Potency, µM (doses to about 46.1 µM), hits mostly cytotoxic | 400,000 compounds, 1.4% hits | KB-3-1 viability, CellTiter-Glo ATP luminescence, 72 h; also: nearly all actives have a fitted effect of over 60% in size
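KB-3-1 parental drug-naive adenocarcinoma cells in DMEM/10% FBS, incubated 72 h at 37 C with pin-transferred compounds across a concentration series. Viability by CellTiter-Glo luminescence; concentration-response curves fitted after normalization.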
S2 tox: Viability Counterscreen for Primary qHTS for Inhibitors of ATXN expression | S2 cells (HEK-293 line with an ATXN2-luciferase reporter) viability, CellTiter-Fluor protease fluorescence, 24 h | 400,000 compounds, 0.49% hits | Potency, µM (doses to about 56.7 µM), actives largely listed as cytotoxic; also: nearly all actives have a fitted effect of over 40% in size
HT1080-NT tox: qHTS for induction of synthetic lethality in tumor cells producing 2HG: qHTS for the HT-1080-NT fibrosarcoma cell line | AID 686970, 2013 | 360,000 compounds, 1.6% hits | HT-1080-NT fibrosarcoma viability, CellTiter-Glo ATP luminescence, 48 h | Potency, µM (doses to about 46.1 µM), actives largely listed as cytotoxic;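 also: NT is the 2HG producing partner of a matched IDH1 knockdown line; nearly all actives have a fitted effect of over 55% in size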
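Read-out is CellTiter-Glo luminescence after 10 minutes at room temperature, following 48 hours' compound treatment of HT-1080-NT cells (750 cells/well, RPMI, 5% FBS, 37 degrees C).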
A number is an active result; n = inactive; u = inconclusive; x = not tested or not shown; [ ] = another dose, or the depositor's remark. Calls follow the shape of the dose curve; as a rule, active = well fitted curve in the direction sought with a large enough effect; inconclusive = small, poorly fitted or top-dose-only effect, or another doubt; inactive = no such curve, though single readings can be large; an effect the other way counts as inactive or inconclusive.

SMILES	ATXN2 expr inh	KB-V1 cytotox	HT1080 IDH1KD tx	KB-3-1 tox	S2 tox	HT1080-NT tox
COc1ccc(CN(C(=O)c2oc3ccccc3c2C)C2CCS(=O)(=O)C2)cc1OC (stereo unspecified)	n	n	n	n	n	n
COc1ccc(S(=O)(=O)N2CCN(c3ccccn3)CC2)c(OC)c1	x	n	n	n	n	n
COCC(=O)Nc1ncc(S(=O)(=O)c2ccc([N+](=O)[O-])cc2)s1	n	n	n	n	n	n
COc1ccc(CCC(=O)Nc2cc(Cl)ccc2OC)cc1	n	21µM	n	n	n	n
Cc1cccc(CNC(=O)c2cnn(-c3ncc(C)c(-c4ccc(F)cc4)n3)c2C)n1	x	x	x	x	n	x
O=C(c1ccccc1)N1CCC(c2nc(-c3ccc(S(=O)(=O)NCC4CCCO4)cc3)no2)CC1 (stereo unspecified)	n	9.2µM	n	8.2µM	n	u
O=C(/C=C/c1ccc(Cl)cc1)Nc1ccc(CN2CCOCC2)cc1	u	n	n	u	n	u
O=C(N/N=C/c1cccs1)c1cccc2cc[nH]c12	n	20.6µM	15.8µM	n	n	u
CN(C)c1ccc(C(=O)OCc2ccccc2)cc1	n	n	n	n	n	n
COc1ccc(C(CCNCc2ccccc2)c2ccc(F)cc2)cc1 (stereo unspecified)	n	18µM	16µM	u	n	u
CCOC(=O)N1CCN(/C=C(\C#N)c2nc3ccccc3s2)CC1	n	23.1µM	n	n	n	n
COc1ccc(OC)c(NC(=O)C2CCN(c3cc(-c4ccccc4)nc4ncnn34)CC2)c1	u	15µM	n	n	n	n
CCCN(C(=O)c1cc2c(s1)-c1ccccc1OC2)c1ccc(C(C)C)cc1	n	n	x	n	n	x
O=C(c1ccccc1)c1ccc(Cn2cc(CCCO)nn2)cc1	n	n	n	n	n	n
COc1cc(C(=O)Nc2cc(C(F)(F)F)ccc2Cl)cc(OC)c1OC	n	21µM	n	n	n	n
CCN(CC)c1ccc(NC(=O)CSc2nnc(C)c(=O)[nH]2)cc1	n	u	x	n	n	x
C[C@@H]1CN([C@H](C)CO)C(=O)Cc2cc(NS(=O)(=O)c3cn(C)cn3)ccc2O[C@H]1CN(C)S(=O)(=O)c1ccc(Cl)cc1	n	n	n	n	n	n
Cc1cc(NN)nc2ccc(Cl)cc12	n	13µM	n	u	n	n
CCOC(=O)c1[nH]c(C)c(/C(O)=C2\C(=O)C(=O)N(CCN3CCOCC3)C2c2cccs2)c1C (stereo unspecified)	x	u	u	20µM	x	u
COCCNC(=O)CN(C(=O)CCC(=O)Nc1ccccn1)c1cc(C)ccc1C	n	n	n	n	u	n
COC(=O)c1ccccc1-c1cc(C)cc2c1OC(CNC(=O)c1cnc(C)cn1)C2 (stereo unspecified)	x	x	x	x	n	x
Cc1csc2nc(O)c(C(=O)NC3CCCCC3)c(=O)n12	n	21µM	n	n	n	n
CC(=O)c1ccc(Nc2nc(C(N)Cc3ccc(N)cc3)cs2)cc1 (stereo unspecified)	n	n	n	n	n	n
CCc1cc(-c2cnnn2Cc2ccccc2)ccc1-c1cn(CC(C)C)nn1	u	10µM	u	u	u	u
COc1cccc(NC(=S)N2CCN(C/C=C/c3ccccc3)CC2)c1	n	u	u	n	n	13µM
SMILES	ATXN2 expr inh	KB-V1 cytotox	HT1080 IDH1KD tx	KB-3-1 tox	S2 tox	HT1080-NT tox
CC(C)c1c(C(=O)Nc2ccccc2)c(-c2ccccc2)c(-c2ccc(F)cc2)n1CC[C@H](O)C[C@@H](O)CC(=O)O	n	x	x	x	x	x
COc1cccc(CNC(=O)Cn2c(SCC(=O)Nc3ccc(C)c(C)c3)nc3ccccc32)c1	n	u	x	n	u	x
CCN(CC)CCNc1nc(-n2nc(C)cc2C)nc2sc3c(c12)CC(C)(C)OC3	n	u	u	u	n	u
Cc1cc(C2=NNC(=NC3CC3)SC2)c(C)n1-c1ccccc1	x	n	n	n	n	n
COc1cccc2c1C(=O)c1c(O)c3c(c(O)c1C2=O)CC(O)(C(C)=O)CC3OC1CC(O)C(O)C(C)O1 (stereo unspecified)	u	u	23µM	u	19µM	u
CCOc1ccc(S(=O)(=O)N2CCN=C2c2ccccc2)cc1	n	12µM	n	u	n	u
O=C(CCCn1c(=O)c2sccc2n(Cc2ccc(F)cc2)c1=O)NCc1ccco1	n	n	u	u	n	10µM
COc1ccccc1CNCCSc1nnnn1C	n	n	x	n	n	x
Cc1cc(C)c2c(c1)NC(=O)C2(O)c1c[nH]c2ccccc12 (stereo unspecified)	n	n	x	n	n	x
O=C1/C(=C\c2ccccc2)CN(C(=O)CCN2CCCCC2)C/C1=C/c1ccccc1	u	u	2.9µM	u	u	u
CCN(CC)S(=O)(=O)c1cccc(C(=O)Nc2nc3cc4c(cc3s2)OCCO4)c1	u	4.6µM	u	u	u	11µM
COc1ccc(-c2oc3ccc(N4CCOCC4)cc3c2C#Cc2ccc(N)cc2)cc1	n	u	23µM	u	n	16µM
Clc1ccc(-c2nn3c(-c4cc(-c5ccccc5)n[nH]4)nnc3s2)cc1	x	u	x	n	x	x
O=C1CC(c2cccc(Br)c2)c2cc3c(cc2N1)CCC3 (stereo unspecified)	n	7.31µM	4.47µM	18.4µM	u	4.47µM
CC(C)OCCCNC(=O)CCCn1c(=O)[nH]c2ccsc2c1=O	n	u	x	n	n	x
Cc1cccc(NC(=O)C2CCCN(c3nc4ccccc4s3)C2)c1C (stereo unspecified)	n	n	x	n	n	x
C/C(N)=C(/C#N)C(=O)CSc1nc2cc(Cl)ccc2s1	n	u	n	n	n	35.5µM
Cc1nn2c(CN(C(=O)COc3ccccc3)c3ccccc3)nnc2c2ccccc12	n	4.6µM	n	u	n	n
CC[n+]1c(/C=C/c2c[nH]c3ccccc23)ccc2cc(C)ccc21	u	n	18µM	9.2µM	u	29µM
CCN1C(=O)c2cccc3c(S(=O)(=O)N(C)C)ccc1c23	x	13µM	n	n	x	n
Cc1ccc(Cl)cc1NS(=O)(=O)c1cc2c(cc1Cl)CCC(=O)N2	x	n	x	n	x	x
Cc1ccc(S(=O)(=O)NCCC(=O)Nc2nnc(C3CC3)s2)cc1C	n	n	n	n	n	n
CC(C)Oc1ccc(-c2nc(-c3cccnc3)no2)cc1	x	n	x	n	x	x
